# Data from publication PMC5227109.
# Target: Sister chromatid cohesion protein 2 (UniProt Q04002)
# Experiment: cross-link between two proteins; cross-linking mass spectrometry
# Sequence of UniProt Q04002 (Q04002 whole entry): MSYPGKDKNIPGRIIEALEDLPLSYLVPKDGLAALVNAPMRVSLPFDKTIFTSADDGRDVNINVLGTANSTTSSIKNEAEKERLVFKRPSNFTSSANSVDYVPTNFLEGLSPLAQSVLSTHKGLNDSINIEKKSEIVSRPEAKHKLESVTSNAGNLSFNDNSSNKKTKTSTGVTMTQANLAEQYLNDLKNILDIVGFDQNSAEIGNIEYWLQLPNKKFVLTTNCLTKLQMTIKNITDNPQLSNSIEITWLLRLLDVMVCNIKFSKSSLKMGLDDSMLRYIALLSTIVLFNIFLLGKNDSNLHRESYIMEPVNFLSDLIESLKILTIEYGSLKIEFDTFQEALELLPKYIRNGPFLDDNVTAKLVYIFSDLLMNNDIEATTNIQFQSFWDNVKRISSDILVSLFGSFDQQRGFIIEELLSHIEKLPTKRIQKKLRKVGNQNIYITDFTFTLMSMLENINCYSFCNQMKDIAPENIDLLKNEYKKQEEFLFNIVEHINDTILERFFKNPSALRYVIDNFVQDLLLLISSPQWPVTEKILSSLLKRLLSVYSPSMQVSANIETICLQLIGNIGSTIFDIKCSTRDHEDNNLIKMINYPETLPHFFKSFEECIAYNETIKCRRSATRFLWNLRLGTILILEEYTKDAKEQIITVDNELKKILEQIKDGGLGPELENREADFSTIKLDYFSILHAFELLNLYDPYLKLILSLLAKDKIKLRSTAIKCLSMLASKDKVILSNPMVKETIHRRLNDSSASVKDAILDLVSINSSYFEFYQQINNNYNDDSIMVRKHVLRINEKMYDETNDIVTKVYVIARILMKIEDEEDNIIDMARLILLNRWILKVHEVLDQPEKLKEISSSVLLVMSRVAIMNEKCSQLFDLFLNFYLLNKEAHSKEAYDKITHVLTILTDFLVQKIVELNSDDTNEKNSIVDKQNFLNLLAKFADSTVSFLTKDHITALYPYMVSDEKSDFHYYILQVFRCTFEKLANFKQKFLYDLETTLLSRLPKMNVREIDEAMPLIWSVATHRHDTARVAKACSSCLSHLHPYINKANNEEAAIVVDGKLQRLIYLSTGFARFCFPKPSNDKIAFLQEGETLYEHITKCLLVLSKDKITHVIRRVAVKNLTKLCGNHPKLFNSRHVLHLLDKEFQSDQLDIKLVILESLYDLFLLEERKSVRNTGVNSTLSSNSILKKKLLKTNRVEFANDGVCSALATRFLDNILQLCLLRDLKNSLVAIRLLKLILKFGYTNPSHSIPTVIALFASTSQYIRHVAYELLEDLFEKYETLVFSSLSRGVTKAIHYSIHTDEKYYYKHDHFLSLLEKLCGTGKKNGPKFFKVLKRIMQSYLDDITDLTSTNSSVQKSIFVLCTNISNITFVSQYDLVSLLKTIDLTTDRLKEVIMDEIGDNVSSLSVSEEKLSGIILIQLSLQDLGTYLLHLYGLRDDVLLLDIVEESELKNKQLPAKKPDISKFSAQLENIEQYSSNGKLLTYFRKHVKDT
substance,measurement,value
"MAU2 chromatid cohesion factor homolog, P40090",listed as a hit,yes
